Shiga inhibitor: inhibitors of Shiga toxin in Vero cells; inhibition, % at 38.7 µM; AID 2315; 9.2% of 290,000 active; Vero cells, Shiga toxin protein synthesis inhibition reporter; in the data active means inhibition mostly above about 28%, no sharp cut-off; inactive means mostly below about 43%
Cycloheximide cs: counter-screen hit for Shiga toxin inhibitors, cycloheximide; 12% of 300,000 active; max response, %; cell reporter, cycloheximide protein synthesis inhibition counterscreen; in the data active means max response mostly above about 13%, no sharp cut-off; inactive means mostly below about 14%; further: read at 38.3 µM for the half of the compounds with a filed dose
SARS PLP yeast: SARS-CoV PLP inhibition in yeast; S. cerevisiae expressing SARS-CoV PLpro, growth rescue; 0.19% of 330,000 active; Potency, µM (doses to about 32.9 µM), usual class: activators; AID 485353; further: nearly all actives have a fitted effect of over 55% in size
TbPYK inhibitor: inhibitors of Trypanosoma brucei pyruvate kinase; 0.12% of 410,000 active; AID 624173; Potency, µM (top dose mostly 76.8 µM), usual class: inhibitors; TbPYK enzyme, Kinase-Glo Plus ATP luminescence, 45 min; active means well fitted curve in the direction sought with a large enough effect; inconclusive means small, poorly fitted or top-dose-only effect, or another doubt; inactive means no such curve, though single readings can be large; an effect the other way counts as inactive or inconclusive; further: nearly all actives have a fitted effect of over 50% in size
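In this concentration-response screen, enzyme-free wells defined baseline while DMSO plates tracked drift. Each reaction combined TbPYK, substrate, compound and 130 uM ADP for 45 min at room temperature. Kinase-Glo Plus luminescence gave the signal.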
LmPK inh: blocks Leishmania mexicana pyruvate kinase activity; Q27686; purified LmPK, Kinase-Glo ATP luminescence, 1 h; Potency, µM (top dose mostly 57.5 µM), most hits filed as inhibitors; 0.37% of 290,000 active; AID 1721; active means well fitted curve in the direction sought with a large enough effect; inconclusive means small, poorly fitted or top-dose-only effect, or another doubt; inactive means no such curve, though single readings can be large; an effect the other way counts as inactive or inconclusive
Target sequence (Q27686 whole entry, looked up): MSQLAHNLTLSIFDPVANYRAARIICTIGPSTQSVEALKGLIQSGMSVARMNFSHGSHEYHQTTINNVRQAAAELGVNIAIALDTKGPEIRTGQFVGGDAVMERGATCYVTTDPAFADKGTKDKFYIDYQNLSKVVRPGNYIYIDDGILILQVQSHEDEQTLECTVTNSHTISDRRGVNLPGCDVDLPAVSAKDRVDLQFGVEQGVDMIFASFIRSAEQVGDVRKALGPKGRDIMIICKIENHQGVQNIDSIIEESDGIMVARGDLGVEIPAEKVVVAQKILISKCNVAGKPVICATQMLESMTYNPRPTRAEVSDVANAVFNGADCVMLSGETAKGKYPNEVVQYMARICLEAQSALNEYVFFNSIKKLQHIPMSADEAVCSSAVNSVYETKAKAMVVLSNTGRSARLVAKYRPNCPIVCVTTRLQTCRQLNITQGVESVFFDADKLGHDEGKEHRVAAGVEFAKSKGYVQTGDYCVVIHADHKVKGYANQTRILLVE
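0.1 nM LmPK, 0.5 mM PEP, 0.1 mM ADP; 50 mM imidazole pH 7.2, 7 mM MgCl2, 50 mM KCl; 1 h RT. Kinase-Glo luminescence readout, normalized to no-enzyme (full inhibition) and uninhibited wells.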
NS1 function inh: influenza NS1 inhibition; Potency, µM (titrated, usually from 46.1 µM); 0.4% of 270,000 active; further: actives are rising curves; nearly all actives have a fitted effect of over 50% in size
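A cell-based growth assay was used: compounds that relieve NS1-induced slow growth of budding yeast raise OD600. Assay medium was yeast nitrogen base with ammonium sulphate and -URA supplement, pH 6.0, with 2% galactose.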
Numbers stand for hits; n = inactive; u = inconclusive; x = not tested or not shown; [ ] = remark or other dose. The sample as a whole holds a higher share of hits than the screen did. Unless noted, the call rests on the fitted dose curve.

SMILES | Shiga inhibitor | Cycloheximide cs | SARS PLP yeast | TbPYK inhibitor | LmPK inh | NS1 function inh
Cc1ccc2nc(-c3ccc(NC(=O)CN4C(=O)NC(C)(c5ccc(OC(F)F)cc5)C4=O)cc3)sc2c1 (centres undefined) | 99 | 30 | n | n | n | n
O=C(NC1CCCCCC1)C1CCCN(c2ncccn2)C1 (centres undefined) | n | 24 | n | n | n | n
COc1ccc(-c2noc(C3CCCN(C(=O)CCc4ccccc4)C3)n2)cc1 (centres undefined) | n | 14 | n | n | n | n
Cc1ccccc1Cn1ccc(NC(=O)c2onc(C)c2Cl)n1 | 76 | 29 | n | n | n | n
Cc1ccc(C(=O)Nc2cc3[nH]c(=O)oc3cc2C)cc1 | 24.5 | n | n | n | n | n
Cc1cc(C)nc(N/N=C/c2ccccc2OCc2ccccc2)n1 | n | 12 | n | n | n | n
Cc1cc(C(=O)c2cnc(/N=C/N(C)C)s2)cc(C)c1O | n | n | n | n | n | n
Cc1cccnc1NC(N)=S | n | n | n | n | n | n
Cc1ccc(C2CCN(C(=O)Nc3ccc(C)c(C)c3)C2)cc1 (centres undefined) | x | x | x | n | x | x
COc1cccc(C2Nc3ccccc3C(=O)N2c2ccc(F)cc2)c1O (centres undefined) | 79 | 59 | n | n | n | n
CC(=O)c1c(C)[nH]c(C(=O)C(C)Sc2nnc(NC3CC3)s2)c1C (centres undefined) | x | x | n | n | x | x
COC(=O)C1CCN(C(=O)/C=C/c2ccccc2)CC1 | 41 | n | n | n | n | n
CSCCC(NC(=O)c1ccccc1Cl)C(=O)N1CC(C)OC(C)C1 (centres undefined) | x | x | n | n | x | x
Fc1ccc(-c2nc3ccncc3[nH]2)cc1 | n | 23.4 | n | n | u | n
O=C1CC(SC(=NCc2ccc3c(c2)OCO3)Nc2ccccc2)C(=O)N1 (centres undefined) | n | n | n | n | n | n
C/C(Cn1nnc([N+](=O)[O-])n1)=N\NC(=O)c1ccc(O)cc1O | 72.1 | 69.0 | u | n | n | u
COc1cc(OC)c(NC(=O)Cn2c(SCc3ccccc3F)nc3cccnc32)cc1Cl | x | x | x | n | x | x
Cc1ccc2c(c1)C(=O)C1(O)CCN(c3ccccc3)C1=N2 (centres undefined) | n | 36 | x | x | x | x
COc1ccc(C)cc1NC(=O)Nc1ccc(C(=O)N2CCCC2)cc1 | 48 | 14 | n | n | n | n
Cc1cc[n+](-c2[nH]c(=O)sc2/C=N/N=C(\[O-])c2ccccc2)cc1 | 68.3 | 49.0 | n | n | n | n
COc1ccccc1CNc1nc(-c2ccco2)nn1S(=O)(=O)c1ccc2ccccc2c1 | x | x | x | n | x | x
C/C(=N\Nc1cc(C)nc(-c2ccccc2)n1)c1cccc([N+](=O)[O-])c1 | n | n | n | n | n | n
Cc1ccc(N2C(=O)c3ccccc3C2C(=O)c2ccc(C)c(C)c2O)cc1 (centres undefined) | n | 18 | n | n | n | n
C[C@H](CO)N1C[C@H](C)[C@@H](CN(C)C(=O)Nc2ccc(C(F)(F)F)cc2)Oc2c(NC(=O)Cc3ccccc3)cccc2C1=O | x | x | n | n | x | x
CSc1nc(N)c2ncn([C@@H]3O[C@H](COP(=O)(O)OP(=O)(O)OP(=O)(O)O)[C@H](O)[C@H]3O)c2n1 | x | x | x | x | x | n
SMILES | Shiga inhibitor | Cycloheximide cs | SARS PLP yeast | TbPYK inhibitor | LmPK inh | NS1 function inh
COc1cc2c(cc1OC)CN(CC(=O)Nc1cccc(C(F)(F)F)c1)CC2 | n | n | n | n | n | n
S=C(NCc1ccncc1)Nc1ccc(Cl)cc1Cl | n | n | n | n | n | n
Cc1ccc(Nc2nc(N)nc(CSc3nccn3C)n2)c(C)c1 | 42.1 | 17.7 | n | n | n | n
Cc1cc(CC(C)C)n(-c2nc3ccccc3c(=O)n2OCC(N)=O)n1 | 104 | 26 | n | n | n | n
CCCCC/C=C/C/C=C/CCCCCCCC(=O)NC(C)c1ccccc1 (centres undefined) | x | x | x | n | x | x
C[C@H](CO)N1C[C@H](C)[C@@H](CN(C)C(=O)Nc2ccc(C(F)(F)F)cc2)Oc2ccc(NC(=O)Nc3ccc4c(c3)OCO4)cc2C1=O | x | x | n | n | x | x
CCOc1ccc(N(CC(=O)Nc2ccc(C)c(Cl)c2)S(C)(=O)=O)cc1 | n | 24 | n | n | n | n
CCCSc1nnc(NC(=O)Nc2ccccc2)s1 | n | 18.8 | n | n | n | n
Nc1ccc2nc(-c3ccc(-c4nc5ccc(N)cc5[nH]4)cc3)[nH]c2c1 | n | n | n | n | n | n
Cc1ccc(S(=O)(=O)Nc2cc(Cl)c3oc4c(c3c2)C(=O)CC(C)(C)C4)cc1 | x | x | x | n | x | x
COCCCNC(=O)C1CCC(CNS(=O)(=O)c2ccc3c(c2)N(C(C)=O)CCO3)CC1 (centres undefined) | n | n | n | n | n | n
Cc1nc2cc(-c3cccc(F)c3)nn2c(N2CCN(C(=O)c3ccco3)CC2)c1C | 94.2 | 60.5 | n | n | n | n
CCOC(=O)CSc1nc2sc3c(c2c(=O)n1CC)CCCC3 | x | x | x | n | x | x
CCN(Cc1ccccc1)Cc1ccc(OCc2ccccc2)cc1 | n | 15 | n | n | n | n
CCOC(=O)c1cnc(SCc2nc(N)nc(Nc3ccc(F)cc3)n2)nc1N | n | 9.5 | n | n | n | n
CCCCN=CC1=C(O)CC(c2ccccc2)CC1=O (centres undefined) | n | n | n | n | n | n
O=C(NCCc1ccccc1)c1ccc2c(c1)OCCCO2 | n | n | n | n | u | n
CC(c1ccon1)N(C)Cc1cn[nH]c1-c1ccc(-c2ccccc2)cc1 (centres undefined) | 73.0 | n | n | n | n | n
Cc1ccc(NC(=O)CC2SCCNC2=O)cc1[N+](=O)[O-] (centres undefined) | n | 15.7 | n | n | n | n
CC(C)=N/N=c1\scc(C)n1Cc1ccco1 | n | n | n | n | n | x
O=C(c1ccc2ncsc2c1)N1CCN(c2cccc(C(F)(F)F)c2)CC1 | x | x | n | n | x | x
O=C(Nc1ccccc1)c1ccc2c(c1)OCCO2 | 70.0 | 41.3 | n | n | 14.1µM | n
c1ccc2oc(-c3ccc4nc[nH]c4c3)nc2c1 | 75 | 39 | n | n | n | n
Nc1nnc(SCC(=O)c2cccc([N+](=O)[O-])c2)s1 | n | n | n | n | n | x
CC(C)(C)OC(=O)N[C@@H](Cc1ccccc1)C(=O)N[C@@H](CO)[C@H](O)[C@@H]1C[C@@H]1C(=O)NC1CCCCC1 | x | x | n | n | x | x
SMILES | Shiga inhibitor | Cycloheximide cs | SARS PLP yeast | TbPYK inhibitor | LmPK inh | NS1 function inh
Cc1ccc(N2C(=O)CC(N3CCN/C3=C3\CC/C(=C\c4ccccc4)C3=O)C2=O)cc1 (centres undefined) | n | n | n | n | n | x
COc1ccc(C2=NOC(C(=O)NC(C)(C)C)C2)cc1 (centres undefined) | n | n | n | n | n | n
COCC1CCN(C(=O)c2cc(COc3ccc4c(c3)CCCC4)on2)C1 (centres undefined) | n | n | n | n | n | n
Clc1ccc(-c2nc(C3CCCCC3)no2)cc1 | 89 | 32 | n | n | n | x
Nc1ccccc1SCc1ccccc1Cl | 56 | 25 | n | n | n | n
COc1cccc(Oc2nccc(N(C)C)c2C#N)c1 | 38.7 | 15.5 | n | n | n | n
CCOc1ccccc1CNC(=O)c1ccc2nc(CCc3ccccc3)oc2c1 | x | x | x | n | x | x
Cc1ccc(NC(=O)CCN2CCCCC2)cc1 | 41.5 | 28.5 | n | n | n | n
